± gives the standard deviation of the averaged measurements. Whole data set: some 33,000 sequences, median “E-score (rank enrichment, -0.5 to 0.5)” near -0.0075, cut for the highest 2% near 0.23. This excerpt belongs to a sample that is enriched for the highest values.
System: WT Max(13-93) synthetic (M65Nle)
Experiment: PBM 8-mer E-score (E-score (rank enrichment, -0.5 to 0.5)); higher = stronger preferential binding
Method: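 Protein binding microarray (universal PBM chip covering all 10-mers in fixed probe flanks) with chemically synthesized human Max(13-93) bHLH-LZ analogs (not full-length Max) bearing noncanonical residues (hArg, Tha, Aib, Nle at 65) and aromatic Cys staples. Read-out per 8-mer (and its reverse complement): E-score (rank-based enrichment, -0.5 to 0.5) and Z-score of median probe intensity.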

Sequence	PBM 8-mer E-score
AAGTGTGG	0.0251 ± 0.043
CCTACACG	-0.0643 ± 0.072
TCGTGAAA	-0.119 ± 0.14
GATAAACA	0.138 ± 0.13
AGAATGCC	-0.0707 ± 0.0056
CTATATGC	0.168 ± 0.083
GGCTATAA	-0.0145 ± 0.049
ATCATATC	0.134 ± 0.044
GACCCCTA	-0.156 ± 0.13
CGTTGCCA	0.0775 ± 0.02
CCTCAAAA	0.192 ± 0.0034
CAAGATAA	0.256 ± 0.014
ACCGTGTC	-0.0348 ± 0.1
CATAAAAA	0.213 ± 0.085
ACGCACAG	-0.0926 ± 0.096
CGCCAACC	-0.101 ± 0.11
AAACGTGA	0.146 ± 0.13
GCCCACCC	0.206 ± 0.017
CAAATCCA	0.0485 ± 0.13
AACATGGC	0.118 ± 0.02
AAGGCTCT	-0.0744 ± 0.037
GACATTAC	0.0651 ± 0.0097
AGTCTGTG	-0.264 ± 0.097
GCTGATGA	-0.087 ± 0.06
TACGTGCA	0.126 ± 0.094

Sequence	PBM 8-mer E-score
AATATGTA	0.138 ± 0.069
CTGATTAA	0.192 ± 0.081
ACAGCATC	0.0804 ± 0.099
ACTACCAT	0.0905 ± 0.098
AAGCATCC	0.0408 ± 0.066
CGTACAAC	0.112 ± 0.047
ACCACGCC	0.0629 ± 0.16
AAGACACA	0.0963 ± 0.021
AGTAGCGC	-0.0656 ± 0.04
ATTAAGTA	0.259 ± 0.051
CCTGCCGC	-0.2994 ± 0.0014
GCAATGGC	0.0112 ± 0.019
GCCCGAGC	0.035 ± 0.06
CTTGCCAA	0.0438 ± 0.04
ACACGTAT	0.192 ± 0.027
CTATACAG	0.0775 ± 0.017
CTAAATAA	0.119 ± 0.1
GCGTGCCA	-0.0642 ± 0.045
AGGCGTCC	-0.0473 ± 0.0037
ATCATGTA	0.169 ± 0.004
AAAAGTAT	0.237 ± 0.021
AGATGGTG	0.00749 ± 0.089
GATCTCGA	-0.159 ± 0.022
AACGCGGC	-0.0617 ± 0.052
CGCACCCA	0.0267 ± 0.1

Sequence	PBM 8-mer E-score
AGGGCCGA	0.0332 ± 0.068
CAGCCGGG	-0.216 ± 0.054
AAGTGTAG	0.111 ± 0.079
CGTATTTA	0.285 ± 0.056
CCCACGCC	-0.00325 ± 0.11
AAAGAATA	0.241 ± 0.039
GGTCGGAA	-0.0727 ± 0.14
ATGTTATA	0.235 ± 0.069
CATGCATG	0.261 ± 0.073
AATAATAG	0.14 ± 0.12
ATATTCAT	0.218 ± 0.056
AAGGTTGA	0.14 ± 0.0094
CAAAACCA	0.0992 ± 0.086
CACGCGTC	0.266 ± 0.016
CCATAGAA	0.0354 ± 0.028
AAAACGGC	0.251 ± 0.16
GTAGAGAC	-0.0752 ± 0.086
GTCATAAA	0.282 ± 0.021
AAAATATA	0.254 ± 0.032
ATGTTAAC	0.291 ± 0.035
ACGTGAAT	0.239 ± 0.066
CTTTGTTC	0.0437 ± 0.024
ACTCTTAC	0.0838 ± 0.051
ACAATGTC	0.108 ± 0.095
CACGCGTG	0.349 ± 0.015

Sequence	PBM 8-mer E-score
CTCATGTA	0.138 ± 0.03
CAACAGGC	-0.126 ± 0.031
CGTGGAAC	-0.0332 ± 0.0099
AACCACGA	0.198 ± 0.016
GACGTGCC	-0.0759 ± 0.054
CATGTGAG	0.226 ± 0.08
ACATGCTC	0.272 ± 0.0055
CAACATGC	0.119 ± 0.023
TAAGGAGA	0.0617 ± 0.054
AAATTACG	0.0856 ± 0.02
GCCCGGAC	-0.319 ± 0.01
AACCAAGA	0.113 ± 0.036
ATAACCCG	-0.0972 ± 0.023
ATGTGAGA	0.231 ± 0.13
GGTGTAGA	0.0276 ± 0.032
ATGTGAAA	0.271 ± 0.12
TACGCCAA	0.0646 ± 0.021
TGTAAAAA	0.248 ± 0.099
ACATCACG	0.0554 ± 0.057
ACCCTGTC	-0.0879 ± 0.17
CATGCCCA	0.00676 ± 0.079
ATATTGAA	0.114 ± 0.03
GGGGGTCA	-0.172 ± 0.1
CATGATGG	-0.0865 ± 0.045
ACTCTCTG	-0.0092 ± 0.11

Sequence	PBM 8-mer E-score
GACGAACA	0.0177 ± 0.055
ACGTGGTC	0.312 ± 0.022
AAGATGAA	0.0673 ± 0.0063
TACATGTA	0.308 ± 0.042
GCTACTTA	0.0733 ± 0.061
ATTATCCC	0.073 ± 0.014
CCTCCCCA	0.258 ± 0.065
CGCTAGTA	-0.0479 ± 0.0027
CTAAAGCA	0.0761 ± 0.037
AACATGTG	0.412 ± 0.017
TAAATATA	0.253 ± 0.0074
AACAAGAT	0.11 ± 0.095
CCTACAAC	0.126 ± 0.041
ACCGCGTC	-0.117 ± 0.08
AACAATTG	0.128 ± 0.05
AACATACC	0.0333 ± 0.06
CAAAAAAA	0.248 ± 0.0035
ATCAATTC	0.0046 ± 0.15
ATCACGCG	0.262 ± 0.0089
CTAACCAC	0.139 ± 0.0048
CTTTGAAA	0.0996 ± 0.023
ACAAAGAT	0.0862 ± 0.049
AAGTGCAT	0.115 ± 0.097
ATCTTGGA	-0.118 ± 0.068
AACGTTCT	0.0268 ± 0.08

Sequence	PBM 8-mer E-score
ATCGTGAC	-0.123 ± 0.014
ACATGTCG	0.14 ± 0.052
ATCTTACG	-0.013 ± 0.042
ATTAAAGC	0.133 ± 0.061
ATAGCAGG	-0.0492 ± 0.15
GAGCATGC	0.249 ± 0.018
TACGTATA	0.094 ± 0.091
CTTTAAGA	0.0629 ± 0.086
CTGTGTAA	-0.00451 ± 0.0057
ACGCACAA	0.0902 ± 0.052
CATTATTA	0.262 ± 0.0081
ACACATAT	0.202 ± 0.041
CAAGCTCA	-0.35 ± 0.017
AACGACGA	-0.113 ± 0.23
ATAAAATA	0.244 ± 0.0078
AGCCCGTC	-0.151 ± 0.071
AGATAACG	0.256 ± 0.041
AGATGTAA	0.114 ± 0.043
AATGATAA	0.146 ± 0.062
AAACACAG	0.153 ± 0.053
AACACAGG	-0.0563 ± 0.091
ATCAGGTG	0.0403 ± 0.029
AATGCATA	0.206 ± 0.12
CAGTGATG	0.0281 ± 0.13
CTATGTGC	0.0889 ± 0.047

Sequence	PBM 8-mer E-score
GATACCAA	-0.0524 ± 0.022
TAGTCCCA	-0.054 ± 0.018
GTATGCAC	0.1415 ± 0.00096
ATAACGTA	0.203 ± 0.091
GTTGTAGA	-0.101 ± 0.093
ATAATTTG	0.254 ± 0.031
ATGATAAA	0.181 ± 0.084
CATAATAG	0.241 ± 0.027
GGCATCCA	-0.0611 ± 0.057
TCATCACA	0.116 ± 0.011
ATCATTAG	0.209 ± 0.02
ACATGTGC	0.359 ± 0.0051
ACTTGATC	-0.0132 ± 0.16
AATATACT	0.104 ± 0.069
ACGTGCCA	0.294 ± 0.025
AGTAAAAA	0.207 ± 0.023
GTGTCATA	0.291 ± 0.0065
ATATGTCA	0.1 ± 0.073
AACCAGCA	-0.0798 ± 0.12
CCAAGCAC	0.139 ± 0.07
ACCCCGCG	-0.0797 ± 0.15
AGTTCCTA	-0.0137 ± 0.1
CAGCGAGA	-0.174 ± 0.013
TACATGCA	0.196 ± 0.084
ATAAATAT	0.267 ± 0.0039

Sequence	PBM 8-mer E-score
AAGAACGA	0.129 ± 0.018
GATAAAAA	0.242 ± 0.021
CAAATCGA	-0.0111 ± 0.037
CATTCATA	0.243 ± 0.071
CCCCCGCC	0.0274 ± 0.11
ATTGCCTC	0.0622 ± 0.064
GATGTGCA	0.052 ± 0.059
CGCAAGAA	-0.121 ± 0.097
CATGTGGA	0.324 ± 0.032
GACATGCC	0.167 ± 0.019
CGCGTGAG	0.0752 ± 0.04
TCGGTAAA	0.0761 ± 0.071
AGCATGCC	0.12 ± 0.022
AGATTTAC	0.119 ± 0.041
GGCTGGAA	-0.0381 ± 0.036
GGCTACCC	-0.19 ± 0.032
CTATAATA	0.125 ± 0.03
CTCATAGC	-0.112 ± 0.12
GACGTGTA	-0.0197 ± 0.094
CAGCGTGC	0.191 ± 0.014
CTTTAAAC	0.143 ± 0.0068
ACGAAATG	0.158 ± 0.068
TGGGACAA	0.233 ± 0.12
CGTATCCC	-0.27 ± 0.076
GTGGACAA	0.236 ± 0.0099

Sequence	PBM 8-mer E-score
AATTAATC	0.0672 ± 0.11
ACCATGTC	0.0659 ± 0.016
GTGAGGGA	-0.116 ± 0.061
CAAGTAGC	-0.0222 ± 0.13
ATTAACAA	0.289 ± 0.057
ACGTGGTA	0.347 ± 0.069
CAATAAAA	0.29 ± 0.011
ACATCGCC	0.0533 ± 0.012
GTATTGAA	0.119 ± 0.057
CGCTTCTA	-0.0256 ± 0.055
CGCGGACA	-0.102 ± 0.039
GGACTGCA	-0.017 ± 0.043
CCCGCTAC	0.047 ± 0.0079
GCATGCGA	0.238 ± 0.0068
CCCCCAGG	-0.289 ± 0.17
AATGTGTG	0.267 ± 0.05
CATGCGTA	0.346 ± 0.038
ACTCCGAT	-0.0923 ± 0.047
AACCATTG	0.0448 ± 0.0034
